In PubChem BioAssay AID778 (Sanford-Burnham Center for Chemical Genomics, 2007):
The whole screen tested about 96,000 compounds, of which about 20,000 (21%) were called active.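 Rule for the calls: active = CYP2C19 inhibition above a set limit at 5 µM in the primary screen (cut at about 50% in these data); inactive = the rest.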 Not all results are given here.

Biological target: Cytochrome P450 2C19 (Homo sapiens) (UniProt P33261)
Assay: blockers of cytochrome P450 2C19 activity – biochemical, luminescence, ADME assay, primary screen (AID 778);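 note: plate controls were negative control wells for no effect and 2.5 mM tranylcypromine positive control for full effect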
Conditions: CYP2C19 Supersomes, luciferin-H EGE luminescence, 30 min; at 5 µM; active compounds read high

Cytochrome P450 2C19 (Homo sapiens), sequence (P33261 whole entry, looked up): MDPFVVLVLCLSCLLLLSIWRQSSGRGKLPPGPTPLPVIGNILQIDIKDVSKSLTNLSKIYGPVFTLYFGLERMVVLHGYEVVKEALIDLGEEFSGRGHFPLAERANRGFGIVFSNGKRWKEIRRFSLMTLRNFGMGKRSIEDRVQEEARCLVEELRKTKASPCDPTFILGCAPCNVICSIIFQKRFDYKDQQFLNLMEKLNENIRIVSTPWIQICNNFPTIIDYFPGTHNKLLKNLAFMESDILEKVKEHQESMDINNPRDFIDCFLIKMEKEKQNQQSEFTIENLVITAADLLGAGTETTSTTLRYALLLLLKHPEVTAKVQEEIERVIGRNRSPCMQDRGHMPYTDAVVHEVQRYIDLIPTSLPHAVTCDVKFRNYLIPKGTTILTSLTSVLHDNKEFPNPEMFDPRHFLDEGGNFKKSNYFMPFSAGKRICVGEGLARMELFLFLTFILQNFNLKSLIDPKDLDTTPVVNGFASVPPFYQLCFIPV

| SMILES | inhibition |
| --- | --- |
| Cc1ccc(C2(c3ccc(C)cc3)NC(=O)N(Cc3c(C)noc3C)C2=O)cc1 | 14.6% (inactive) |
| COCCOC(=O)C1=C(C)Nc2nc(C)nn2C1c1ccccc1 (stereo not drawn) | 17.9% (inactive) |
| COc1ccc(N(CC(=O)N/N=C/c2cccs2)S(=O)(=O)c2ccc(OC)c(OC)c2)cc1 | 99.3% (active) |
| COc1ccccc1-c1cc(C(=O)NCCCn2ccnc2)no1 | 78.5% (active) |
| COc1ccc(S(=O)(=O)N2CCCC(C(=O)Nc3ccc(NC(=O)c4ccccn4)cc3)C2)cc1 (stereo not drawn) | 20.8% (inactive) |
| O=[N+]([O-])c1ccc(C=Nc2ccc(Cl)cc2Cl)s1 | 10.8% (inactive) |
| CC(C)C1N=C2c3ccccc3N=C(SCC(=O)c3ccc(O)c(O)c3)N2C1=O (stereo not drawn) | 16.6% (inactive) |
| Cc1ccc2c(c1)N(CC(=O)N1CCCc3ccccc31)C(=O)C(C)O2 (stereo not drawn) | 34.4% (inactive) |
| Cc1ccc(-n2nc(N)c3c(=O)oc(N(C)C)nc32)cc1 | 17.8% (inactive) |
| Cc1cc(N)n2nc(-c3ccc(C(C)(C)C)cc3)cc2n1 | 26.1% (inactive) |
| CC(C)(C)NS(=O)(=O)CC12CCC(CC1=O)C2(C)C (stereo not drawn) | 17.8% (inactive) |
| COc1ccc(C(=O)OCC(=O)NCC2CCCCC2)cc1S(=O)(=O)N1CCCc2ccccc21 | -0.1% (inactive) |
| COc1cccc2cc(C(=O)N(C)C)c(=O)oc12 | -22.6% (inactive) |
| O=C(CCC(=O)N1CCN(S(=O)(=O)c2ccccc2)CC1)NC1CCCc2ccccc21 (stereo not drawn) | 17.7% (inactive) |
| CS(=O)(=O)NCc1ccc(C(=O)NCc2ccccc2)cc1 | -8.4% (inactive) |
| NC(=O)C1CCN(C2OC(=O)c3ccccc32)CC1 (stereo not drawn) | -2% (inactive) |
| COc1ccccc1NC(=O)/C=C/C(N)=O | -0.2% (inactive) |
| CC(=O)c1cccc(NC(=O)N2CCCC2C(=O)NCCc2ccccc2)c1 (stereo not drawn) | 30.9% (inactive) |
| C[N+](C)(C)CCNC(=O)c1c(O)c2c([nH]c1=O)CCCC2 | 7.7% (inactive) |
| O=C(NCc1ccco1)C1(c2ccc(Cl)cc2)CCCC1 | 39.8% (inactive) |
| CCSC1(SCC)N=C(N)C2(C#N)C(c3ccccc3)NC(C)=CC12C#N (stereo not drawn) | 16.1% (inactive) |
| COCC(C)n1c(SCc2ccc(C(=O)OC)o2)nc2ccccc2c1=O (stereo not drawn) | 96.7% (active) |
| COc1cc(OC)c(NC(=O)c2ccc(Br)o2)cc1Cl | 79.4% (active) |
| COc1ccc(CCN(C)C(=O)C2CCCN(Cc3ccc(OC)c(OC)c3)C2)cc1OC (stereo not drawn) | 13.3% (inactive) |
| COc1ccccc1C(=O)Oc1ccc(N2C(=O)CCC2=O)cc1 | -7.5% (inactive) |

| SMILES | inhibition |
| --- | --- |
| Cc1nc(SCC(=O)N2CCc3ccccc3C2)c2c(C)c(C)sc2n1 | 20% (inactive) |
| COc1ccc2c(c1)CCc1c(C(=O)Nc3c(C)n(C)n(-c4ccccc4)c3=O)noc1-2 | 25.7% (inactive) |
| Cc1cc(C(C)(C)C)oc1C(=O)N(CC(=O)NC1CCCC1)Cc1ccc(Cl)cc1 | -5.1% (inactive) |
| O=C(Nc1ccc(S(=O)(=O)N2CCCCC2)cc1)c1cnccn1 | 9.9% (inactive) |
| CC(=O)c1ccc(-n2nnnc2SCC(=O)N2CCN(C(=O)c3ccco3)CC2)cc1 | -3.8% (inactive) |
| CCC(C(=O)NC1CCCC1)N(C(=O)c1snc(C(N)=O)c1N)c1ccc2c(c1)OCCO2 (stereo not drawn) | -2.4% (inactive) |
| CC(=O)OCc1cc(=O)n(C)c(=O)n1C | 1.9% (inactive) |
| c1ccc2[nH]c(NCCN3CCOCC3)nc2c1 | 7.5% (inactive) |
| C=CCn1c(SCc2c(C(=O)OC)sc(N)c2C(=O)OC)nnc1-c1ccc(Cl)cc1 | 57.1% (active) |
| COc1ccc(-c2n[nH]c(C)c2-c2ccc(OC)c(OC)c2)c(O)c1 | 98.5% (active) |
| Cn1c(C(=O)NCCCN2CCCCC2)cc2sccc21 | 5.3% (inactive) |
| Cc1nn(Cc2ccccc2)c(Cl)c1C(=O)OC1CCOC1=O (stereo not drawn) | 63.5% (active) |
| CCOC(=O)c1cc2c(n(-c3ccc(C)cc3)c1=O)CCCC2=O | 5.6% (inactive) |
| COc1ccc(C)cc1NC(=O)c1[nH]c(C)c(C(C)=O)c1C | 51.5% (active) |
| O=C(CSc1nnc(Cn2cnc3ccccc32)o1)c1ccccc1 | 6.9% (inactive) |
| Cn1c(=O)oc2cc(S(=O)(=O)N3CCC(C(=O)Nc4ccc(OC(F)(F)F)cc4)CC3)ccc21 | 30.4% (inactive) |
| COc1cccc(OC)c1OCCN1CCN(C(=O)c2ccco2)CC1 | 21% (inactive) |
| O=C(NCc1ccccc1)C1C(=O)N(Cc2ccccc2)C(=O)C1C1(O)CCCC1 (stereo not drawn) | 91.9% (active) |
| CCNS(=O)(=O)c1ccc(NC(=O)Nc2cccc(C(F)(F)F)c2)cc1 | 1.1% (inactive) |
| COC(=O)c1ccc(NC(=O)Nc2ccc(C)cc2)cc1 | 2.9% (inactive) |
| CCOc1ccc(NC(=O)N2CC=C(n3c(=O)[nH]c4ccccc43)CC2)cc1 | 11.1% (inactive) |
| CCCCNC(=O)CCn1c(=S)[nH]c2cc3c(cc2c1=O)OCO3 | 41.9% (inactive) |
| CCn1c(/C=C/c2ccc([N+](=O)[O-])o2)nc2ccccc2c1=O | -3.3% (inactive) |
| Nc1cc(OC(=O)c2ccccc2Br)nn1S(=O)(=O)c1ccccc1 | 12.4% (inactive) |
| CC(=O)c1c(C)[nH]c(C(=O)NCCCN2CCCC2)c1C | -10.9% (inactive) |

| SMILES | inhibition |
| --- | --- |
| CCN1CCCC1CNC(=O)Cn1cnc2ccc(S(=O)(=O)N3CCC(C)CC3)cc2c1=O (stereo not drawn) | -0.8% (inactive) |
| CN=C1S/C(=C\c2ccc(Sc3ccc(Cl)cc3)o2)C(=O)N1C | 7.4% (inactive) |
| CC(=O)c1ccc2c(ccc3ccccc32)c1 | 35% (inactive) |
| CCOC(=O)C1=C(C)Nc2sc(C(=O)c3ccc(Br)cc3)c(N)c2C1c1ccc(C(=O)OC)cc1 (stereo not drawn) | 88.2% (active) |
| CCOC(=O)c1c(C)oc2ccc(OCC(=O)N(CC)CC)cc12 | 47.5% (inactive) |
| COc1ccc(-n2nnc3c(=O)n(CC(=O)OCc4ccccc4)cnc32)cc1 | 3.9% (inactive) |
| Fc1ccc(-c2nnc(CSc3nnc(-c4ccc5c(c4)OCO5)o3)o2)cc1 | -7.5% (inactive) |
| CS(=O)(=O)c1ccc2nc(NC(=O)C3CCCCC3)sc2c1 | -0.8% (inactive) |
| COc1ccc(N(C(=O)c2cccnc2)S(=O)(=O)c2ccc3c(c2)n(C)c(=O)n3C)cc1 | 57.8% (active) |
| CCC1=C/C(=C\c2ccc3c(c2)OCO3)C(=O)S1 | 43.8% (inactive) |
| CNC(=O)c1csc(-c2ccccc2)n1 | 23.7% (inactive) |
| CCCCCCC(=O)Nc1nc(C)c(-c2csc(Nc3cc(Cl)ccc3OC)n2)s1 | -7.7% (inactive) |
| CCOc1cc(CNCCN(C)C)c(Cl)cc1OCC(=O)NCCc1ccccc1 | -1.1% (inactive) |
| CCNC(=O)NC(=O)C(C)OC(=O)c1cc(S(=O)(=O)N2CCCCCC2)ccc1OC (stereo not drawn) | 66% (active) |
| Cc1nc(SCC(=O)N2CC(=O)Nc3ccccc32)c2c(C)c(C)sc2n1 | 49.9% (inactive) |
| CCc1c(C)nc2ncnn2c1N1CCC(C(=O)NCc2ccc3c(c2)OCO3)CC1 | 17.6% (inactive) |
| COc1ccc(OC)c(C(=O)CSc2nnc(-c3cccs3)o2)c1 | 54.9% (active) |
| Nc1ccc(Nc2ccccc2)cc1 | 36.6% (inactive) |
| N#CC1=C(SCc2ccc(C#N)cc2)N=C(N)C(c2nc(-c3ccccc3)cs2)C12CCCCC2 (stereo not drawn) | 92.9% (active) |
| COCCNS(=O)(=O)c1cc(Br)ccc1OC | 66.9% (active) |
| CS(=O)(=O)N(CC(=O)N1CCOCC1)c1ccc2c3c(cccc13)CC2 | 32.7% (inactive) |
| CN(c1cccc(NC(=O)Nc2ccc(Cl)cc2)c1)S(C)(=O)=O | 28.5% (inactive) |
| CN(C)c1ccc(-n2cccc2/C=C2/SC(=Nc3ccc(F)cc3)NC2=O)cc1 | 2.9% (inactive) |
| Nn1c(SCC(=O)NC(=O)NC2CCCC2)nnc1-c1ccccc1F | 27.9% (inactive) |
| COc1cc2c(cc1OC)C(c1ccncc1)CC(=O)N2 (stereo not drawn) | 16.4% (inactive) |

| SMILES | inhibition |
| --- | --- |
| O=C(NCC(F)(F)F)Nc1nnc(C(F)(F)F)s1 | -26% (inactive) |
| CC1CN(Cc2nc3c(c(=O)n(C)c(=O)n3C)n2Cc2cccc(Cl)c2)CC(C)O1 (stereo not drawn) | 35.9% (inactive) |
| O=C1c2oc3ccc(Br)cc3c(=O)c2C(c2cccc(F)c2)N1CCO (stereo not drawn) | 40.4% (inactive) |
| COC(=O)c1ccc(CSc2ccc3nnc(-c4ccccc4)n3n2)o1 | 63.7% (active) |
| CC(Sc1nncs1)C(=O)NCc1ccc2c(c1)OCO2 (stereo not drawn) | 75.7% (active) |
| CC(=O)c1ccc(OCCN2CCOCC2)cc1 | 2.4% (inactive) |
| O=C(COC(=O)C12CC3CC(CC(C3)C1)C2)NCc1ccco1 | 35.7% (inactive) |
| CC(Oc1ccc(Cl)cc1)C(=O)OCC(=O)Nc1ncc(Cl)cc1Cl (stereo not drawn) | 24.2% (inactive) |
| CCNc1nc(N)nc(-c2cc(Cl)ccc2OC)n1 | 24.4% (inactive) |
| CSc1ccc(CCNC(=O)C2CCN(c3nnc(-n4cccc4)s3)CC2)cc1 | 28.8% (inactive) |
| CC(C)c1ccc(OCC(O)Cn2cnc3ccccc32)cc1 (stereo not drawn) | 7.2% (inactive) |
| OC(CN1C2=NCCCN2c2ccccc21)c1ccc(Br)cc1 (stereo not drawn) | 11.9% (inactive) |
| CC(C)(C)c1cc(=O)n2c(nc3ccccc32)[nH]1 | 12.3% (inactive) |
| CCOc1cc(-c2nc3cc(C)ccn3c2NCC2CCCO2)ccc1O (stereo not drawn) | 2.7% (inactive) |
| O=c1[nH]nc(Cc2ccccn2)c2ccccc12 | -0.8% (inactive) |
| Cc1noc(COc2ccccc2OCC(O)CNC(C)(C)C)n1 (stereo not drawn) | -7.7% (inactive) |
| COCc1nnc(NC(=O)CS(=O)(=O)Cc2ccccc2)s1 | 1.9% (inactive) |
| CS(=O)(=O)N(CC(=O)N1CCN(Cc2ccc3c(c2)OCO3)CC1)c1ccc2c(c1)OCO2 | -4.8% (inactive) |
| COc1ccc(-c2cc3nc(C)c(CCC(=O)NC(C)CCc4ccco4)c(C)n3n2)c(OC)c1 (stereo not drawn) | 30.5% (inactive) |
| O=C(Nc1ccc(Cl)cc1)OCc1cc(-c2ccccc2)on1 | 76.4% (active) |
| CC1CCN(CC(=O)c2c[nH]c3ccccc23)CC1 | 12.2% (inactive) |
| O=C(NC1CCCCC1)c1ccc2c(=O)n(CC3CCCO3)c(=O)[nH]c2c1 (stereo not drawn) | 0.4% (inactive) |
| COc1ccc(-c2cc(C(F)(F)F)nc(NCc3cccnc3)n2)cc1 | 73.4% (active) |
